Laboratory results: PubChem BioAssay (NCATS)
Inconclusive results are not listed. Calls of active or inactive are those of the source. The call rests on the fitted dose curve; in most records, active means well fitted curve in the direction sought with a large enough effect; inconclusive means small, poorly fitted or top-dose-only effect, or another doubt; inactive means no such curve, though single readings can be large; an effect the other way counts as inactive or inconclusive.

Experiments:
[1] = qHTS of pediatric cancer cell lines to identify multiple opportunities for drug repurposing: Primary screen for BT-12 cells (AID 1347101); further: nearly all actives have a fitted effect of over 25% in size
Summary of the method: (§1)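 Cells (500-1,000/well) rested 5 h, then received compounds for 48 h; metabolically active cells were measured by CellTiter-Glo luminescence. Final concentrations spanned up to 46 µM (MIPE, 11-point) or 0.59 nM-46 µM (NPC, 8-point) in primary screens, 11-point in follow-ups.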

[2] = qHTS of pediatric cancer cell lines to identify multiple opportunities for drug repurposing: Primary screen for Rh18 cells (AID 1347102); further: nearly all actives have a fitted effect of over 65% in size
Summary of the method: (§2)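 Cells (500-1,000/well) in growth media were settled 5 h at 37 degrees C, then given compounds for 48 h. Viability was read as CellTiter-Glo luminescence. Primary runs used MIPE at 11 points (0.78 nM-46 µM) and NPC at 8 points (0.59 nM-46 µM); follow-ups used 11 points.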

[3] = qHTS of pediatric cancer cell lines to identify multiple opportunities for drug repurposing: Primary screen for RD cells (AID 1347104); further: nearly all actives have a fitted effect of over 55% in size
Summary of the method: (§3)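 Following a 5-hour attachment period, cells at 500-1,000/well received compounds and were cultured for 48 hours. CellTiter-Glo was added and luminescence read to estimate viable, metabolically active cells.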

[4] = qHTS of pediatric cancer cell lines to identify multiple opportunities for drug repurposing: Primary screen for control Hh wild type fibroblast cells (AID 1347106); further: nearly all actives have a fitted effect of over 55% in size;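 on activity change, negative = cytotoxic: a drop in luminescence marks cytotoxicity and a rise apparent proliferation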
Summary of the method: as §2

[5] = qHTS of pediatric cancer cell lines to identify multiple opportunities for drug repurposing: Primary screen for Rh30 cells (AID 1347107); further: nearly all actives have a fitted effect of over 75% in size
Summary of the method: as §2

[6] = qHTS of pediatric cancer cell lines to identify multiple opportunities for drug repurposing: Primary screen for Rh41 cells (AID 1347108); further: nearly all actives have a fitted effect of over 70% in size;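 on activity change, negative = cytotoxic: luminescence drop marks cytotoxic hits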
Summary of the method: as §3

[7] = qHTS of pediatric cancer cell lines to identify multiple opportunities for drug repurposing: Primary screen for MG 63 (6-TG R) cells (AID 1347105); further: nearly all actives have a fitted effect of over 50% in size
Summary of the method: as §3

[8] = qHTS of pediatric cancer cell lines to identify multiple opportunities for drug repurposing: Primary screen for OHS-50 cells (AID 1347103); further: nearly all actives have a fitted effect of over 40% in size
Summary of the method: as §1

[9] = qHTS of pediatric cancer cell lines to identify multiple opportunities for drug repurposing: Confirmatory screen for NB1643 cells (AID 1347109); further: nearly all actives have a fitted effect of over 45% in size
Summary of the method: as §2

[10] = qHTS of pediatric cancer cell lines to identify multiple opportunities for drug repurposing: Confirmatory screen for A673 cells (AID 1347110);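 further: cells exposed to compound for 48 h before the viability read; nearly all actives have a fitted effect of over 65% in size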
Summary of the method: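 qHTS titration format: primary MIPE 0.78 nM-46 µM (11 pts), NPC 0.59 nM-46 µM; confirmation 11 pts. 48 h, CTG luminescence.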

[11] = qHTS of pediatric cancer cell lines to identify multiple opportunities for drug repurposing: Confirmatory screen for LAN-5 cells (AID 1347113); further: nearly all actives have a fitted effect of over 65% in size
Summary of the method: as §2

[12] = qHTS of pediatric cancer cell lines to identify multiple opportunities for drug repurposing: Confirmatory screen for DAOY cells (AID 1347114); further: nearly all actives have a fitted effect of over 65% in size
Summary of the method: (§4)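 Viability measured as metabolically active cells via CellTiter-Glo luminescence following 48 hours of compound exposure, 11-point dilutions in confirmatory testing. 500-1,000 cells/well plated 5 hours before dosing; controls were DMSO and 2.3 µM bortezomib.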

[13] = qHTS of pediatric cancer cell lines to identify multiple opportunities for drug repurposing: Confirmatory screen for NB-EBc1 cells (AID 1347115);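 further: cells exposed to compound for 48 h before the viability read; nearly all actives have a fitted effect of over 45% in size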
Summary of the method: as §2

[14] = qHTS of pediatric cancer cell lines to identify multiple opportunities for drug repurposing: Confirmatory screen for SJ-GBM2 cells (AID 1347116); further: nearly all actives have a fitted effect of over 60% in size
Summary of the method: as §4

[15] = qHTS of pediatric cancer cell lines to identify multiple opportunities for drug repurposing: Confirmatory screen for BT-37 cells (AID 1347117); conditions: BT-37 pediatric cancer cells, viability; activity change, negative = cytotoxic: at 45.9 µM (top of the series); further: nearly all actives have a fitted effect of over 55% in size
Summary of the method: as §2

[16] = qHTS of pediatric cancer cell lines to identify multiple opportunities for drug repurposing: Confirmatory screen for MG 63 (6-TG R) cells (AID 1347119); further: nearly all actives have a fitted effect of over 55% in size
Summary of the method: as §2

[17] = qHTS of pediatric cancer cell lines to identify multiple opportunities for drug repurposing: Confirmatory screen for control Hh wild type fibroblast cells (AID 1347121); further: nearly all actives have a fitted effect of over 70% in size
Summary of the method: as §2

[18] = qHTS of pediatric cancer cell lines to identify multiple opportunities for drug repurposing: Confirmatory screen for SK-N-MC cells (AID 1347111);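 further: cells exposed to compound for 48 h before the readout; nearly all actives have a fitted effect of over 70% in size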
Summary of the method: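 Metabolically active cells were quantified by ATP-dependent luminescence (CellTiter-Glo, 15 min at room temperature) following 48 h treatment. Cells had been plated at 500-1,000 per well and settled for 5 h beforehand.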

[19] = qHTS of pediatric cancer cell lines to identify multiple opportunities for drug repurposing: Confirmatory screen for TC32 cells (AID 1347118)
Summary of the method: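 Measured quantity: luminescence from CellTiter-Glo, reflecting metabolically active TC32 cells following 48 h of compound. Curves came straight from multi-point titrations, with 8 or 11 points in primary and 11 in confirmatory screening.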

[20] = qHTS of pediatric cancer cell lines to identify multiple opportunities for drug repurposing: Confirmatory screen for BT-12 cells (AID 1347112); further: nearly all actives have a fitted effect of over 55% in size
Summary of the method: as §2

Measured: Potency
Potency means the concentration at half of the fitted maximal effect.

COc1cc(CCc2cc(NC(=O)c3ccc(N4C[C@@H](C)N[C@@H](C)C4)cc3)n[nH]2)cc(OC)c1
active: [1] 27.3 µM | [2] 5.9 µM | [3] 16.6 µM | [4] 33.2 µM | [5] 18.7 µM | [6] 5.9 µM

Cn1cc(C=CC(=O)c2cccc(F)c2)cc1C=CC(=O)NO
inactive: [1] | [2] | [7] | [5]

CC(=O)SCC(Cc1ccccc1)C(=O)NCC(=O)OCc1ccccc1 (stereo unspecified)
inactive: [9] | [10] | [11] | [12] | [13] | [14] | [15] | [16] | [17]
active: [1] 3.43 µM | [8] 19.3 µM | [3] 2.09 µM | [6] 5.9 µM

C[C@@H](Oc1ccc2[nH]nc(C=Cc3cnn(CCO)c3)c2c1)c1c(Cl)cncc1Cl
active: [1] 17.2 µM | [2] 5.9 µM | [3] 18.7 µM | [7] 18.7 µM | [6] 14.8 µM | [9] 0.657 µM | [10] 1.31 µM | [18] 2.61 µM | [11] 0.827 µM | [12] 18.5 µM | [13] 13.1 µM | [14] 18.5 µM | [15] 18.5 µM | [19] 2.33 µM | [16] 0.737 µM | [17] 13.1 µM

CC(=O)NCC(=O)N1[C@H]2CC[C@H]1c1cc(Nc3ncc(C(F)(F)F)c(NC4CCC4)n3)ccc12
active: [1] 24.3 µM | [8] 0.344 µM | [3] 2.35 µM | [7] 2.35 µM | [6] 1.48 µM | [10] 4.14 µM | [18] 0.0827 µM | [20] 16.5 µM | [11] 1.47 µM | [13] 9.27 µM | [14] 5.85 µM | [15] 11.7 µM | [19] 0.0465 µM | [16] 0.233 µM

CC(C)(C)c1nc2c3cc[nH]c(=O)c3c3cc(F)ccc3c2[nH]1
inactive: [1] | [2] | [7] | [4] | [5] | [6]

NC(=O)Nc1cc(-c2ccc(CN3CCOCC3)cc2)sc1C(N)=O
active: [1] 24.3 µM | [8] 0.217 µM | [3] 8.33 µM | [7] 11.8 µM | [6] 7.43 µM | [9] 0.414 µM | [10] 11.7 µM | [18] 0.657 µM | [15] 18.5 µM | [19] 0.414 µM | [16] 3.69 µM
inactive: [4]
